Source: PubChem BioAssay AID2158 (National Center for Advancing Translational Sciences (NCATS), 2009)
“And” between values parts separate entries of the source, which are not always exact repeats. Equal values may be shown once. Inconclusive results are not listed. A structure can be active in one record and inactive in another. The source made the active and inactive calls. The call rests on the fitted dose curve; in most records, active means well fitted inhibition curve with a large enough effect; inconclusive means small, poorly fitted or top-dose-only effect; inactive means no such curve, though single readings can be large or run the other way.

Each molecule was assayed against Cruzipain (Trypanosoma cruzi) (UniProt P25779) (assay: Confirmation qHTS Assay for Inhibitors of Cruzain). Conditions: purified cruzain, Z-FR-AMC fluorescence, 0.01% Triton.
Method in brief: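 Reaction progress from the 60 s rise in AMC fluorescence (ex 360, em 450 nm) after adding 2 uM Z-FR-AMC. Before this, 1.5 nM cruzain sat 15 min at room temperature with compound in pH 5.5 acetate buffer with 5 mM DTT and 0.01% Triton X-100.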
Further: nearly all actives have a fitted effect of over 40% in size.
Potency means the concentration at half of the fitted maximal effect.
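Wherever Activity change, negative = inhibition is given: plate controls were uninhibited enzyme control for no effect and buffer wells lacking enzyme for full effect.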

Cruzipain (Trypanosoma cruzi), sequence (P25779 123-467 limits assumed): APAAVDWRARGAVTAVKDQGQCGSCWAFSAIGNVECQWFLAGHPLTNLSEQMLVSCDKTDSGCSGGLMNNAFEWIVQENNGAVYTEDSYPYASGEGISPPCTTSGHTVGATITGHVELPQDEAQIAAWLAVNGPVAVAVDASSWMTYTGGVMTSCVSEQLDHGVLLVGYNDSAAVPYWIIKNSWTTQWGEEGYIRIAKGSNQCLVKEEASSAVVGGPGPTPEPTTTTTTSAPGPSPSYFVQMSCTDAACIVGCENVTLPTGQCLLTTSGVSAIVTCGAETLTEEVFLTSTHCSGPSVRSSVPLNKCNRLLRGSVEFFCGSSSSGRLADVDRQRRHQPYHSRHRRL

Activity change, negative = inhibition, inactive:
O=C(N/N=C\c1ccccc1O)c1ccccc1O -9.61%
CC(C)(C)OC(=O)Cc1nnc(CNC(=O)c2ccccc2)s1 -0.719%
O=C(NCCCc1nc2ccccc2n1CCOc1ccccc1)C1CCCCC1 -11.7%
O=C(CNC(=O)c1ccccc1)NCC(=O)OCC(=O)c1cccc2ccccc12 -13.9%
N#CN1CCC(NC(=O)c2cccc(C(F)(F)F)c2)CC1 -5.22%
CCn1cnc2c(Nc3cc(F)cc(F)c3)nc(C(=O)COc3c(F)c(F)cc(F)c3F)nc21 -8.99%
c1ccc2cc3c(NCCN4CCOCC4)ccnc3cc2c1 -21.6%
CC(C)(C)OC(=O)Cc1nnc(-c2cc3ccccc3[nH]2)o1 0.423%
O=C(Cn1cc(CNC(=O)C2CCCCC2)nn1)Nc1cc(C(F)(F)F)ccc1Cl 0.597%
Cc1ccccc1-n1c(C)cc(/C=C2/C(=N)N3C(c4ccccc4)=CSC3=NC2=O)c1C -3.9%
CCOC(=O)c1ccc(N2CSC3=C(C#N)C(c4cccs4)CC(=O)N3C2)cc1 (stereo not given) -9.35%
O=C(NC(=S)Nc1cccc(Cl)c1N1CCCC1)c1ccc(-c2cccc([N+](=O)[O-])c2)o1 -8.07%
CCCCC(O)C(=O)Nc1cc(C(F)(F)F)ccc1Cl (stereo not given) -16.9%
CCN(Cc1ccccc1)c1nc2c(S(=O)(=O)c3ccccc3)nnn2c2ccc(Cl)cc12 -6.48%
Cc1ccc(S(=O)(=O)NC(N)=NCCC[C@@H](N)C(=O)Nc2cc(C(F)(F)F)ccc2Cl)cc1 -17.2%
CCCCNC(=O)c1ccc2nc(-c3cccs3)c(-c3cccs3)nc2c1 -3.05%
CC1CCN(c2oc(-c3cccc4ccccc34)nc2C#N)CC1 -40.4%
Cc1ccc2cc(CN(Cc3ccco3)Cc3nnnn3Cc3ccco3)c(=O)[nH]c2c1 -10.1%
O=C(CNC(=O)c1ccccc1)N[C@@H](C(=O)Nc1cc(C(F)(F)F)ccc1Cl)c1ccccc1 -6.12% and -5.77%
O=C(CNC(=O)c1ccccc1)OC(C(=O)Nc1cc(C(F)(F)F)ccc1Cl)c1ccccc1 (stereo not given) -10.9% and -27.8%

Potency, active:
CCc1ccc(OCCn2c(CCNC(=O)C3CCCCC3)nc3ccccc32)cc1 2.24 µM
CC(C)CCNC(=O)Cn1c(SCc2cccc(F)c2)nc2ccncc21 14.1 µM
Cc1ccc(OCCn2c(CCNC(=O)C3CCCCC3)nc3ccccc32)cc1 0.1 µM
CC(C)NC(=O)COC(=O)CNC(=O)C1CCCCC1 14.1 µM
N#Cc1nc(N2CCCCC2)nc(N(c2ccccc2)c2ccccc2)n1 2.24 µM
O=C(CNC(=O)c1ccc(Cl)cc1Cl)OC(C(=O)Nc1cc(C(F)(F)F)ccc1Cl)c1ccccc1 (stereo not given) 7.08 µM
NC(=O)C(OC(=O)CNC(=O)C1CCCCC1)c1ccccc1 (stereo not given) 2.51 µM
N#Cc1nc(Nc2cc(Cl)cc(Cl)c2)nc(NC2CCCC2)n1 0.398 µM
O=C(NCCO)c1ccc2nc(-c3ccco3)c(-c3ccco3)nc2c1 14.1 µM
CCC(C(=O)NC1CCCCC1)n1c(SCc2cccc(F)c2)nc2ccncc21 (stereo not given) 6.31 µM
COc1ccccc1NC(=O)C(OC(=O)CNC(=O)c1ccccc1)c1ccccc1 (stereo not given) 10 µM
C=C(C)C(=O)OC1(C(F)(F)F)Oc2cc(C)ccc2NC1=O (stereo not given) 14.1 µM
Cc1cccc(OCCn2c(CCNC(=O)C3CCCCC3)nc3ccccc32)c1 0.891 µM
O=C(CNC(=O)C1CCCCC1)OCC(=O)c1ccc2c(c1)CCC2 6.31 µM
N#Cc1nc(N2CCCC2)nc(N(c2ccccc2)c2ccccc2)n1 1 µM
COc1cccc(Nc2nc(C#N)nc(NC3CCCC3)n2)c1 0.199 µM
CC(C)(C)c1ccc(S(=O)(=O)c2cnc(SCC(=O)Nc3ccc(F)c(Cl)c3)[nH]c2=O)cc1 3.98 µM
CCn1cnc2c(Nc3ccc(Cc4cccnc4)cc3)nc(C#N)nc21 14.1 µM
O=C(CNC(=O)c1ccccc1)OC(C(=O)Nc1cc(C(F)(F)F)ccc1Cl)c1ccccc1 (stereo not given) 5.01 µM
NC(=S)N/N=C/c1ccc(-c2ccc(Cl)c(Cl)c2)o1 2 µM
